Assay outcomes deposited in PubChem BioAssay by National Center for Advancing Translational Sciences (NCATS).
Only some compounds are listed: those with a hit (about 7.8% of all), similar ones and a draw of the others.
Marburg entry inh = blocks Marburg virus binding to or entry into cells; Marburg virus pseudotyped entry inhibition, cell reporter; Potency, µM (highest dose often 37.8 µM), hits mostly inhibitors; actives 1.8% (n = 300,000); AID 540276; calls by dose curve; tested in HEK293 cells
VACV Venus inh = inhibitors of vaccinia virus (Venus reporter); Vaccinia virus Venus reporter expression, fluorescence; Potency, µM (doses to about 36.5 µM), most hits filed as inhibitors; actives 0.46% (n = 330,000); calls by dose curve; tested in A549 cells; also: nearly all actives have a fitted effect of over 30% in size
HCMV antiviral = blocks human cytomegalovirus replication; HFF cells, HCMV-luciferase reporter, 72 h; active compounds read low; activity change, negative = inhibition, % at 57.5 µM; actives 4.5% (n = 410,000); in the data active = activity change below about -60%; inconclusive = no clear call, values can overlap the other calls; inactive = above about -39%
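HFF cells seeded 16 h at 37C, treated with compounds, infected with luciferase-reporter HCMV at MOI 1 PFU/cell; luciferase read at 72 h post infection, normalized to buffer-only and Salinomycin controls.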
HCV inhibitor = blocks hepatitis C virus; Huh7.5.1 HCVcc-Cre infection, luciferase reporter, 44 h; Potency, µM (titrated, usually from 41.8 µM), most hits filed as inhibitors; actives 3.4% (n = 340,000); AID 651820; active = well fitted inhibition curve with a large enough effect; inconclusive = small, poorly fitted or top-dose-only effect, or another doubt; inactive = no such curve, though single readings can be large or run the other way
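Infectious HCVcc-Cre (~0.5 moi) was added to cells just after compound, with cells seeded 4 h earlier at 1,000 per well. Luciferase activity after 44 h culture reported infection; substrate was incubated 15 min at room temperature before reading.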
Lassa entry inh = inhibitors of Lassa virus binding or cell entry | Lassa virus pseudotype entry inhibition, cell reporter | Potency, µM (titrated, usually from 37.9 µM), usual class: inhibitors | actives 1.2% (n = 300,000) | AID 540256; calls by dose curve; tested in HEK293 cells; also: nearly all actives have a fitted effect of over 50% in size
Vaccinia mCherry = inhibitors of vaccinia virus infection (mCherry reporter signal); Vaccinia virus mCherry reporter infection, fluorescence; Potency, µM (titrated, usually from 36.5 µM), usual class: inhibitors; actives 0.63% (n = 310,000); calls by dose curve; tested in A549 cells; also: nearly all actives have a fitted effect of over 35% in size
Hits are given with their value; i = inactive; ? = inconclusive; nt = not tested or not shown; [ ] = dose if it differs, or a comment.

SMILES | Marburg entry inh | VACV Venus inh | HCMV antiviral | HCV inhibitor | Lassa entry inh | Vaccinia mCherry
CN(C)c1ccc(/C=C2\C(=O)Nc3ccccc32)cc1 | 2µM | i | nt | nt | ? | i
CC(=Cc1ccccc1)C=C1SC(=S)N(CCCC(=O)Nc2ccc(C(=O)O)cc2)C1=O | nt | i | i | nt | nt | i
O=C(Nc1ccccc1F)c1ccc2c(Cl)c3c(nc2c1)CCC3 | ? | i | -86 | nt | ? | i
Cc1cc(C(=O)N/N=C/c2cc(Br)cc(Br)c2OC(=O)c2cccc(F)c2)n[nH]1 | 18.3µM | i | -96.0 | ? | 11.6µM | ?
COCCCNC(=S)N1CCC(C(=O)c2ccc(Cl)cc2)CC1 | ? | ? | i | 4µM | ? | i
C/C(=N\Nc1ncnc2sc(C)c(C)c12)c1ccccn1 | 3.16µM | i | -101.5 | ? | ? | 5.01µM
CN(C)CCCN(C(=O)c1ccc(S(=O)(=O)N2CCCC2)cc1)c1nc2ccc(Br)cc2s1 | 10µM | i | i | ? | ? | i
O=C(NC1CCc2ccccc21)C1=CN2CCN(Cc3ccccc3)C(=O)N=C2O1 (stereo not given) | nt | nt | i | nt | nt | nt
Oc1ccc(N2CCN(c3nnnn3-c3ccccc3)CC2)cc1 | i | i | -62.9 | i | ? | i
COc1cc(OC)cc(-c2cc3nc(C)c(CCC(=O)NC(C)CCc4ccco4)c(C)n3n2)c1 (stereo not given) | ? | nt | i | ? | i | nt
CNC(CC(=O)O)C(=O)O (stereo not given) | nt | i | nt | nt | nt | i
COc1ccc(NC(=O)C2=C(C)Nc3nc(SCc4ccccc4)nn3C2c2cc(OC)ccc2OC)cc1 (stereo not given) | nt | i | -82 | nt | ? | i
O=c1c2ccccc2[nH]c(=S)n1-c1cccc(S(=O)(=O)N2CCCC2)c1 | i | i | -77 | i | i | i
O=C(N/N=C/c1ccc(-c2cccc([N+](=O)[O-])c2)o1)[C@H]1C[C@@H]1c1ccccc1 | i | i | ? | ? | 4µM | i
COc1cccc(/C=N/n2c(N)c(S(=O)(=O)c3cccs3)c3nc4ccccc4nc32)c1 | i | nt | -61.6 | i | i | nt
Brc1ccc(-c2csc(/N=C/N3CCCC3)n2)cc1 | 8.91µM | i | i | 11.2µM | ? | i
COc1ccc(OC)c(CNC(=O)C2CCCCN2S(=O)(=O)c2ccc(F)cc2)c1 (stereo not given) | nt | i | i | nt | i | i
Cc1c(OCC(=O)NCCCN2CCOCC2)ccc2c1oc(=O)c1ccccc12 | nt | nt | i | i | nt | nt
COC(=O)[C@H](Cc1ccccc1)N(Cc1ccccc1)S(=O)(=O)N(Cc1ccccc1)[C@@H](Cc1ccccc1)C(=O)OC | nt | i | -96.4 | i[8.37 µM] | nt | ?
Cc1ccc(C)c(N2CCN(C(=O)CCCOc3cc(=O)n(C)c4ccccc34)CC2)c1 | ? | nt | i | 10µM | ? | nt
COC(=O)[C@@H]1[C@@H](c2ccccc2)NC(=O)N(CCc2cc(OC)c(OC)c(OC)c2)[C@@H]1C | i | nt | nt | nt | nt | nt
CCO[C@H](c1cc(OC)cc([N+](=O)[O-])c1OC)[C@H](C)[C@@H](OC)[C@H](C)C=CCC(=O)OC | i | nt | nt | nt | nt | nt
C=C1OC(CO)(n2cnc3c(N)ncnc32)C(O)C1O (stereo not given) | nt | i | nt | nt | nt | i
CCOC(=O)/C(C#N)=C(C)/C=C1\Sc2ccccc2N1CC | ? | i | i | ? | i | i
Nc1ccccc1SCc1ccccc1Cl | ? | i | -66 | i | i | i
SMILES | Marburg entry inh | VACV Venus inh | HCMV antiviral | HCV inhibitor | Lassa entry inh | Vaccinia mCherry
C/C=C(\C)C(=O)OC1CC(C)(C)C[C@H]2C3=CC[C@@H]4[C@@]5(C)CCC(O[C@@H]6O[C@@H](C(=O)O)[C@@H](O)C(O[C@@H]7OC[C@H](O)[C@@H](O)[C@@H]7O[C@@H]7OC(CO)C(O)[C@@H](O)[C@@H]7O)C6O[C@@H]6OC(CO)C(O)C(O)C6O)[C@@](C)(CO)[C@@H]5CC[C@]4(C)[C@]3(C)CC(O)[C@@]12CO (stereo not given in full) | nt | ? | ? | 11µM | nt | i
COc1ccc(OC)c(CCNC(=O)c2ccc3c(c2)c(C)c(C)n3Cc2ccccc2)c1 | nt | i | i | nt | i | i
Cc1ccc(C(=O)CSc2nnc(COc3ccc(C#N)cc3)n2-c2ccccc2)cc1 | i | i | i | i | i | i
CCOC(=O)c1cc(S(=O)(=O)N(C)Cc2ccccc2)cn1C | ? | i | i | i | 13µM | i
CCC1CCCCN1CCCNC(=O)c1ccc2c(c1)N(Cc1cccc(Cl)c1)C(=O)c1ccccc1S2(=O)=O (stereo not given) | nt | i | -98 | nt | ? | i
CCOC(=O)c1cc(-c2ccc(C)cc2)n(CCC(=O)NCc2ccccc2)c1C | i | i | i | nt | nt | i
S=c1[nH]nc(C2CCCCC2)n1Cc1ccccc1 | i | i | ? | i | ? | i
CC(=O)Oc1cc2c(C(=O)NCCCN3CCOCC3)c(C)oc2c2ccccc12 | ? | i | i | 11.2µM | i | i
CCOc1cc2[nH]c(=O)n(Cc3ccc(C(=O)N4CCN(c5ccccc5)CC4)cc3)c(=O)c2cc1OCC | nt | ? | i | nt | i | ?
NC(=O)N/N=C1\c2ccccc2-c2c(C(N)=O)cccc21 | nt | nt | i | i | nt | nt
COc1ccc(OC)c(CN2CCOc3ccc(CN4CCC(O)(c5cccnc5)CC4)cc3C2)c1 | nt | i | nt | nt | nt | i
CN(Cc1ccccc1)C(=O)CSc1nc2ccsc2c(=O)n1-c1ccc(F)cc1 | nt | i | ? | nt | i | i
COc1ccc(CCNCC2C(Oc3ccc(Cl)cc3)C(=O)N2c2ccccc2C)cc1OC (stereo not given) | 11µM | i | ? | ? | i | i
O=C(Nc1nc2c(Cl)cccc2s1)c1ccc(S(=O)(=O)N2CCc3ccccc32)cc1 | nt | ? | i | nt | ? | ?
CCCCNC(=S)N1CCn2cccc2C1c1ccccc1 (stereo not given) | ? | i | i | i | i | i
CCc1nnc(SCc2cccc(Cl)c2)c2cc3sccc3n12 | ? | i | i | nt | nt | i
COCC(C)Nc1ncnc2c1cnn2-c1ccc(C)c(C)c1 (stereo not given) | nt | i | i | nt | i | i
CCC(C)CN1C(=O)NC(c2ccccc2)C(C(=O)OC)=C1C (stereo not given) | i | nt | nt | nt | ? | nt
CCCCCCCCCCCCCCC[C@@H](O)[C@H](CO)NC(=O)CCCCCCC | nt | i[3.33 µM] | nt | nt | nt | i[3.33 µM]
CN(C)c1ccc(CN(CC2CCCO2)C(=O)COc2ccc(Cl)cc2)cc1 (stereo not given) | ? | i | i | nt | ? | i
COc1ccc(CNC(=O)Cc2csc3nc(-c4ccc(C)cc4)cn23)cc1 | nt | i | i | nt | i | i
COc1ccc(-c2oc3cc(OC)c(O)c(OC)c3c(=O)c2OC)cc1O | nt | ? | i | 8.9µM | nt | ?
COc1ccccc1OCC(=O)NCCS(=O)(=O)N1CCN(c2ccccc2OC)CC1 | nt | i | i | nt | i | i
COc1ccccc1C(=O)NNC(=O)CCCN1C(=O)/C(=C/c2cccs2)SC1=S | i | i | -68 | i | i | i
COc1ccccc1OCC(=O)OC/C(O)=C(\C#N)c1nc2ccccc2[nH]1 | nt | nt | -99 | i | nt | nt
O=C(Nc1ccccc1)c1ccccc1OCc1ccc(F)cc1 | nt | nt | i | ? | nt | nt
O=C(NCCCN1CCCC1)c1ccc2c(Cl)c3c(nc2c1)CCCC3 | 5.6µM | ? | -73 | 11µM | ? | i
O=C(c1ccc(Cl)c([N+](=O)[O-])c1)N(Cc1ccccc1)C1CCS(=O)(=O)C1 (stereo not given) | i | i | ? | i | i | i
CCOC(=O)c1cc(-c2ccc(C)cc2)n(CCC(=O)N2CCN(c3ccccn3)CC2)c1C | 21µM | ? | i | ? | 16µM | ?
COc1ccc(/C=C2/SC(=O)N(CCC(=O)Nc3ccccc3)C2=O)cc1OC | i | nt | -63.5 | i | nt | nt
